About 83,000 compounds went through this panel and 20% of them were active in at least one assay; those are over-represented in the sample as a whole.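 Single-concentration screen, 48 h exposure, 96-well plates. Endpoint: percent growth. Below 10 = active.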 Active and inactive are the calls of the source.
Experiments:
Assay in all cases: NCI-60 one-dose screen, 48 h (100 = growth as untreated, 0 = no growth, -100 = all killed)
Conditions in all cases: 10 µM unless noted
[1] = system: NCI-H23 lung
[2] = system: NCI-H226 lung
[3] = system: NCI-H322M lung
[4] = system: HOP-62 NSCLC
[5] = system: NCI-H460 lung
[6] = system: HOP-92 NSCLC
[7] = system: NCI-H522 lung
[8] = system: 786-0 renal
[9] = system: COLO 205 colon
[10] = system: A549/ATCC NSCLC

Measured: growth

CCCC(=O)CC(=O)c1ccccc1
inactive: [1] 96% | [2] 91.7% | [3] 95.1% | [4] 92.8% | [5] 106% | [6] 95.6% | [7] 78.1% | [8] 103% | [9] 113%

Cc1ccc(S(=O)(=O)CCCl)cc1
inactive: [1] 102% | [2] 108% | [3] 128% | [4] 112% | [5] 105% | [6] 76.1% | [7] 113% | [8] 108% | [9] 120%

O=C(CCCl)OCCOc1ccccc1
inactive: [1] 96.2% | [2] 104% | [3] 97% | [4] 105% | [5] 104% | [6] 86.7% | [7] 98.2% | [8] 99.4% | [9] 103%

COc1cc(-c2ccc(NC(=O)CC(C)=O)c(OC)c2)ccc1NC(=O)CC(C)=O
inactive: [1] 96% | [2] 91.4% | [3] 102% | [4] 98% | [5] 109% | [6] 98.2% | [7] 95.5% | [8] 105% | [9] 115%

O=C(O)CSCC(=O)Nc1cc(C(F)(F)F)ccc1Cl
inactive: [1] 111% | [2] 109% | [3] 103% | [4] 105% | [5] 134% | [6] 104% | [7] 99.9% | [8] 107% | [9] 121%

CCOc1ccc(NC(=S)N2CCC(CCCC3CCN(C(=S)Nc4ccc(OCC)cc4)CC3)CC2)cc1
inactive: [1] 75.8% | [2] 77.1% | [3] 100% | [4] 104% | [5] 91.5% | [6] 59.2% | [7] 77.7% | [10] 83.3% | [9] 110%

CCOC(=O)C(COS(C)(=O)=O)(COS(C)(=O)=O)C(=O)OCC
inactive: [1] 99.5% | [2] 105% | [3] 101% | [4] 98.1% | [5] 109% | [6] 86% | [7] 96% | [8] 108% | [9] 107%

CCOC(=O)CSCCC#N
inactive: [1] 95.3% | [2] 98.3% | [3] 101% | [4] 82.3% | [5] 106% | [6] 102% | [7] 96.3% | [8] 93.5% | [9] 107%

CCCCN(C(=O)CC)c1ccccc1
inactive: [1] 99.9% | [2] 107% | [3] 97.9% | [4] 105% | [5] 103% | [6] 109% | [7] 95.3% | [8] 99.2% | [9] 99.7%

C=CCC(OC(C)=O)c1ccc(OC)c(OC)c1 (stereo unspecified)
inactive: [1] 109% | [2] 119% | [3] 105% | [4] 110% | [5] 106% | [6] 108% | [7] 92.1% | [8] 115% | [9] 113%

COc1nc2ccccc2s1
inactive: [1] 94.7% | [2] 97.3% | [3] 111% | [4] 114% | [5] 99.4% | [6] 99.2% | [7] 96.3% | [8] 104% | [9] 93.1%

CCCCCC(=O)OCCC1CCCCC1
inactive: [1] 96.2% | [2] 101% | [3] 99.9% | [4] 98.6% | [5] 105% | [6] 70% | [7] 95% | [8] 106% | [9] 101%

CCCCCCCCCCCCCCCCCC(=O)NCCNC(=O)CCCCCCCCCCCCCCCCC
inactive: [1] 95.2% | [2] 107% | [3] 72.4% | [4] 89.8% | [5] 98.8% | [6] 37.4% | [7] 98.7% | [8] 91.9% | [9] 84.5%

Oc1cccnc1CN1CCCC1
inactive: [1] 100% | [2] 97.9% | [3] 102% | [4] 111% | [5] 107% | [6] 79.7% | [7] 97.1% | [10] 98.2% | [9] 103%

O=C1Nc2ccccc2/C1=C\c1ccccc1O
inactive: [1] 82.6% | [2] 93.2% | [3] 80.5% | [4] 87.9% | [5] 98.7% | [6] 46.6% | [7] 61.6% | [8] 98.8% | [9] 124%

O=C(Nc1ccc([N+](=O)[O-])cc1)C(=O)Nc1ccc([N+](=O)[O-])cc1
inactive: [1] 100% | [2] 96.9% | [3] 101% | [4] 81% | [5] 103% | [6] 95.4% | [7] 77.3% | [8] 110% | [9] 101%

Clc1ccc(/C=C/c2ccccn2)cc1
inactive: [1] 91.2% | [2] 101% | [3] 107% | [4] 94.7% | [5] 104% | [6] 56.3% | [7] 87.1% | [8] 98.1% | [9] 105%

NNC(=O)N/N=C1\C(=O)N(c2nccs2)C(=O)C(=O)C1c1nc2ccccc2s1 (stereo unspecified)
inactive: [1] 95.6% | [2] 89.1% | [3] 105% | [4] 81.3% | [5] 101% | [6] 98.6% | [7] 83.1% | [8] 118% | [9] 98.6%

Nc1ccccc1SC1CC(=O)N(c2ccc(Cl)c(Cl)c2)C1=O (stereo unspecified)
inactive: [1] 104% | [2] 106% | [3] 128% | [4] 96.6% | [5] 117% | [6] 101% | [7] 117% | [8] 93.9% | [9] 127%

CN(CCCN(C)CCC1CCCCC1)CCC1CCCCC1
inactive: [1] 64.1% | [2] 66.9% | [3] 94.6% | [4] 57.3% | [5] 29% | [6] 21.3% | [7] 69.6% | [8] 53.2%
active: [9] -81%

CCCCNC(=O)c1ccc(OCC)cc1
inactive: [1] 101% | [2] 96% | [3] 102% | [4] 101% | [5] 103% | [6] 93.1% | [7] 95.6% | [8] 98.3% | [9] 106%

O=C(c1ccc(Cl)cc1)N1CCCCC1
inactive: [1] 95.6% | [2] 95.4% | [3] 106% | [4] 96.7% | [5] 101% | [6] 97.4% | [7] 93.6% | [8] 102% | [9] 104%

CSc1nc2[nH]ncc2c(=O)[nH]1
inactive: [1] 94.8% | [2] 91.4% | [3] 108% | [4] 101% | [5] 98.8% | [6] 106% | [7] 99.9% | [8] 101% | [9] 107%

S=C=Nc1ccc2ccccc2c1
inactive: [1] 96.9% | [2] 101% | [3] 109% | [4] 98.3% | [5] 105% | [6] 79% | [7] 97.3% | [10] 100% | [9] 111%

c1ccc(-c2ccc3ccccc3c2)cc1
inactive: [1] 100% | [2] 80.4% | [3] 85% | [4] 85.3% | [5] 102% | [6] 77% | [7] 57.1% | [8] 112% | [9] 96.3%

O=c1cc(Cl)nc2ccccn12
inactive: [1] 98.8% | [2] 106% | [3] 107% | [4] 103% | [5] 106% | [6] 94% | [7] 99.7% | [8] 108% | [9] 127%

O=Cc1ccc(O)c(O)c1
inactive: [1] 100% | [2] 95.9% | [3] 104% | [4] 97.1% | [5] 98.9% | [6] 84.9% | [7] 84.3% | [8] 101% | [9] 95.4%

Cn1c(=O)c2[nH]c(CCCCC(=O)O)nc2n(C)c1=O
inactive: [1] 114% | [2] 118% | [3] 101% | [4] 108% | [5] 116% | [6] 88.9% | [7] 96.2% | [8] 114% | [9] 103%

CC(C)C(=O)OCCOc1ccc(C(C)(C)C)cc1
inactive: [1] 103% | [2] 99.4% | [3] 101% | [4] 102% | [5] 102% | [6] 97.7% | [7] 84.8% | [8] 101% | [9] 108%

N#C/C(=C\c1ccc2c(c1)OCO2)c1ccccc1
inactive: [1] 84% | [2] 90.9% | [3] 95.1% | [4] 67.3% | [5] 68.3% | [6] 64.5% | [7] 52% | [10] 71.9% | [8] 95.5% | [9] 66.5%
